# Assay results as given in paper PMC7862700, “An all-to-all approach to the identification of sequence-specific readers for epigenetic DNA modifications on cytosine”.
# Tests used:
# Test in all cases: DAPPL (digital affinity profiling via proximity ligation, sequencing); 10 mM Tris-HCl pH 7.5, 50 mM NaCl, 1 mM DTT, 4% glycerol, room temperature, 30 min; GST-TFs on glutathione beads, 16-mer random dsDNA library, 0.1% formaldehyde crosslink after washing; high values mean tight binding
# [1] = target: T1, FEV (Homo sapiens, UniProt Q99581 1-238); conditions: protein: recombinant; tags: N-terminal GST; dsDNA, one strand shown
# T1 sequence: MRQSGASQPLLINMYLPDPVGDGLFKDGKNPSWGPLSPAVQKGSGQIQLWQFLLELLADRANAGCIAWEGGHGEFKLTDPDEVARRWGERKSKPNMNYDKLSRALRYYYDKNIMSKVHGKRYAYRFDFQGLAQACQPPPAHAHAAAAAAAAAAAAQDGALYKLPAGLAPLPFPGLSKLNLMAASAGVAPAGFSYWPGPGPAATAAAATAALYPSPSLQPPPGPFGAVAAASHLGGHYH
# Procedure, shortened: (§1)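 Human transcription factors were made in yeast as GST fusions, captured on glutathione beads and barcoded with DNA. With a tag-only sample included, the pool was incubated with 200 nmole of a random double-stranded 16-mer DNA library in Tris/NaCl/DTT/glycerol buffer at room temperature for 30 min, then crosslinked with 0.1% formaldehyde after washing, ligated by proximity, amplified and sequenced. For binding signal, each hexamer's read frequency for a factor is divided by its frequency for the tag-only sample.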
# [2] = target: ETV5 (Homo sapiens, UniProt P41161 1-510); conditions: protein: recombinant; tags: N-terminal GST; dsDNA, one strand shown
# Chain of ETV5 (P41161 whole entry): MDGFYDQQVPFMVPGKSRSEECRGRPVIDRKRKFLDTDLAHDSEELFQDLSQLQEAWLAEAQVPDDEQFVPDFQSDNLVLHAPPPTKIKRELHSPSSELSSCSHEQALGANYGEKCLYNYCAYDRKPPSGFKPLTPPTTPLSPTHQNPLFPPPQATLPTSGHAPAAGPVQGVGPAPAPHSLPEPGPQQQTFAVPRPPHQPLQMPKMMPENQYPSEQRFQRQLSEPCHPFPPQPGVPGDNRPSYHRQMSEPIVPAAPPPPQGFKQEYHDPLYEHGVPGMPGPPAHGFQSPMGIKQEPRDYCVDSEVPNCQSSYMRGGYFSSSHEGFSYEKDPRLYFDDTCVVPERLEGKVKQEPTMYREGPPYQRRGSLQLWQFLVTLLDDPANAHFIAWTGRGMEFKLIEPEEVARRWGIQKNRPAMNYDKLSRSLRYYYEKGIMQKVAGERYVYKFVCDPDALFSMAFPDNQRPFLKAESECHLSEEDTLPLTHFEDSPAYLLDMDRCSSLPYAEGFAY
# Procedure, shortened: as §1
# [3] = target: HSF1 (Homo sapiens, UniProt Q00613 1-529); conditions: protein: recombinant; tags: N-terminal GST; chain copies: 3; dsDNA, one strand shown
# Chain of HSF1 (Q00613 whole entry): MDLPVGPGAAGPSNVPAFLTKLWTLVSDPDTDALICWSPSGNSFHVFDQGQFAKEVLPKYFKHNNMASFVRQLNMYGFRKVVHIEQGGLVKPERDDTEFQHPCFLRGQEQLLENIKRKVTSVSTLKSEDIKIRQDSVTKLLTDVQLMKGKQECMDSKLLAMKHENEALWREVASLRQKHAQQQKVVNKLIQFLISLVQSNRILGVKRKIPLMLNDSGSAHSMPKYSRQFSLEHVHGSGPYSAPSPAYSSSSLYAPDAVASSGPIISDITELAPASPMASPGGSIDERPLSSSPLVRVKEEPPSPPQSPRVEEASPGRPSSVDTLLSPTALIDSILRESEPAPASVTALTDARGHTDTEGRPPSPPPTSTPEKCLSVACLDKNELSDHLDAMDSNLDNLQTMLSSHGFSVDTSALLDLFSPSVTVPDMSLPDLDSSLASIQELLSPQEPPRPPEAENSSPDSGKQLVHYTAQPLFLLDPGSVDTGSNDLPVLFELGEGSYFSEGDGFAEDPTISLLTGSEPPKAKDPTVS
# Procedure, shortened: as §1
# [4] = target: T2, SPIC (Homo sapiens, UniProt Q8N5J4 1-248); conditions: protein: recombinant; tags: N-terminal GST; dsDNA, one strand shown
# T2 sequence: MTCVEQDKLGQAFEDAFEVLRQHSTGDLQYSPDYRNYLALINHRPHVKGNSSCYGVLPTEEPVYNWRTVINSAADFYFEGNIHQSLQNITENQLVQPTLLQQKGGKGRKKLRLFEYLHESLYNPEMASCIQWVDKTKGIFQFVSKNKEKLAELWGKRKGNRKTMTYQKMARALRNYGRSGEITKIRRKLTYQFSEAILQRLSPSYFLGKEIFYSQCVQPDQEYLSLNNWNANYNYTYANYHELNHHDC
# Procedure, shortened: as §1
# [5] = target: ELF4 (Homo sapiens, UniProt Q99607 1-663); conditions: protein: recombinant; tags: N-terminal GST; dsDNA, one strand shown
# Chain of ELF4 (Q99607 whole entry): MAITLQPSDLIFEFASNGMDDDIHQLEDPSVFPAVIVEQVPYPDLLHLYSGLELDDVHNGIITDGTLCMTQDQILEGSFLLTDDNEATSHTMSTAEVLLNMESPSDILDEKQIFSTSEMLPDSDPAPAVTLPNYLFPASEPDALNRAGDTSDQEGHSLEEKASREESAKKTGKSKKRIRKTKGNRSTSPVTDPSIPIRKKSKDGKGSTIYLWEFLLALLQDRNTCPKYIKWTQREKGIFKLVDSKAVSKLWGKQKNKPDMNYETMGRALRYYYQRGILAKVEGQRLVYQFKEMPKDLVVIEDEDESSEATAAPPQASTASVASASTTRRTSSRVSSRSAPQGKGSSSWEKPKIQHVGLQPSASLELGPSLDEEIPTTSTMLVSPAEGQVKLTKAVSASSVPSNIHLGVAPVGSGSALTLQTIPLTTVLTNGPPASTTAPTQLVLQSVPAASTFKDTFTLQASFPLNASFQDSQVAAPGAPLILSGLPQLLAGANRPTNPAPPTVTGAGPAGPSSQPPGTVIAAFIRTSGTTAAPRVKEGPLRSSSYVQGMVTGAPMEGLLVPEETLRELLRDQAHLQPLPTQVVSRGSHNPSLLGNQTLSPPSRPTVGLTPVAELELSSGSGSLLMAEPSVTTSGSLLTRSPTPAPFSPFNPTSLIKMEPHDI
# Procedure, shortened: as §1
# [6] = target: T3, ELK4 (Homo sapiens, UniProt P28324-2 1-405); conditions: protein: recombinant; tags: N-terminal GST; dsDNA, one strand shown
# T3 sequence: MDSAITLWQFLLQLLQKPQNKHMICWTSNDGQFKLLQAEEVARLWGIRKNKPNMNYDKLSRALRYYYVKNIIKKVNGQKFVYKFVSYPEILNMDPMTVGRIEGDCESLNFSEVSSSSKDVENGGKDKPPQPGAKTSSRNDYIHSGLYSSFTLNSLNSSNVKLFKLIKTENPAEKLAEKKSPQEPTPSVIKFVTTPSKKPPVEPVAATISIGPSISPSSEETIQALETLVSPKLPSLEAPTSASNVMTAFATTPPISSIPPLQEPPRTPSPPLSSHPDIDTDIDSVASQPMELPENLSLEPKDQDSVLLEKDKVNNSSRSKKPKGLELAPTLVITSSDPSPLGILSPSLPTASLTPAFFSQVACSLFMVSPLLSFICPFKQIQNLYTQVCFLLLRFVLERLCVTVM
# Procedure, shortened: as §1
# [7] = target: T4, ETV2 (Homo sapiens, UniProt O00321 1-342); conditions: protein: recombinant; tags: N-terminal GST; dsDNA, one strand shown
# T4 sequence: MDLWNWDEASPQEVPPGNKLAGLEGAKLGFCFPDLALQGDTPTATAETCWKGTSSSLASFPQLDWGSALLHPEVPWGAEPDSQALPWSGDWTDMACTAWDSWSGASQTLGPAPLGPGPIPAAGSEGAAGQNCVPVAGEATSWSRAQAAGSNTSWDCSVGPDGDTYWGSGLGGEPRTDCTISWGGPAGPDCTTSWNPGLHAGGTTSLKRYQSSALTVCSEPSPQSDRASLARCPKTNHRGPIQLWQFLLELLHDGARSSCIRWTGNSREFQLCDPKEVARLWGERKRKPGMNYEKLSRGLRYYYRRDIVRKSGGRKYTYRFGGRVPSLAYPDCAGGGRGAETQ
# Procedure, shortened: as §1
# [8] = target: T5, ELF3 (Homo sapiens, UniProt P78545 1-371); conditions: protein: recombinant; tags: N-terminal GST; dsDNA, one strand shown
# T5 sequence: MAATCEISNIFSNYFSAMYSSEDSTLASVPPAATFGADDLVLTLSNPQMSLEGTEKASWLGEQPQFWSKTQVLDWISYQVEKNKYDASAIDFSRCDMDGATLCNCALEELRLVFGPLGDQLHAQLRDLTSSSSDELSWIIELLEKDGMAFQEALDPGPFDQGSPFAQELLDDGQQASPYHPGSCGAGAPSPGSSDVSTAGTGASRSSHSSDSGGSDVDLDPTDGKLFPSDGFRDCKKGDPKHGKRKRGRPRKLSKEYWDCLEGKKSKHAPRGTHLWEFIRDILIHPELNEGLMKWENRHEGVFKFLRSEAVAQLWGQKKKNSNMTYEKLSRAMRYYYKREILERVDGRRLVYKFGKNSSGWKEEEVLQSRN
# Procedure, shortened: as §1
# [9] = target: CRX (Homo sapiens, UniProt O43186 1-299); conditions: protein: recombinant; tags: N-terminal GST; dsDNA, one strand shown
# Chain of CRX (O43186 whole entry): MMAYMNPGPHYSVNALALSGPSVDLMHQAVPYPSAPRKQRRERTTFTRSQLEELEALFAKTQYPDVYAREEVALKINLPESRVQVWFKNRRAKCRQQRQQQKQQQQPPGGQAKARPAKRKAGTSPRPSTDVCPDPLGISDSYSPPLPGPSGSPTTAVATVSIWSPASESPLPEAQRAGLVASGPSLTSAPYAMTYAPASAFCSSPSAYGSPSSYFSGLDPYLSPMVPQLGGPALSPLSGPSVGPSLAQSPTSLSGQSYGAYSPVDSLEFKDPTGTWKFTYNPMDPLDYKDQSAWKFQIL
# Procedure, shortened: as §1
# [10] = target: ETV1 (Homo sapiens, UniProt P50549 1-477); conditions: protein: recombinant; tags: N-terminal GST; dsDNA, one strand shown
# Chain of ETV1 (P50549 whole entry): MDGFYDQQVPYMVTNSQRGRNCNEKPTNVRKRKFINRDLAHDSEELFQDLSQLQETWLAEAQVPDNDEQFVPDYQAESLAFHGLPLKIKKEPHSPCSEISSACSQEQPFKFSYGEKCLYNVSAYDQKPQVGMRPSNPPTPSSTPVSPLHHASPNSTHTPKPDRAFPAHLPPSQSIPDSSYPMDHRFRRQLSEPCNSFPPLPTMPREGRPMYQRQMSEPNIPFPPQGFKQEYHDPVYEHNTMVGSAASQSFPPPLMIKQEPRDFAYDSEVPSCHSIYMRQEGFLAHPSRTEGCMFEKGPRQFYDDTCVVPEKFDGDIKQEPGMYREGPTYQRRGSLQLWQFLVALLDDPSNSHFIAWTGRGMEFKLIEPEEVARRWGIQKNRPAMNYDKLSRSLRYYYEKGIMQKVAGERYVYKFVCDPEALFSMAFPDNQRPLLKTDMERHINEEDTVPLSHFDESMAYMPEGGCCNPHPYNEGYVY
# Procedure, shortened: as §1
# [11] = target: T6, ERF (Homo sapiens, UniProt P50548 1-548); conditions: protein: recombinant; tags: N-terminal GST; dsDNA, one strand shown
# T6 sequence: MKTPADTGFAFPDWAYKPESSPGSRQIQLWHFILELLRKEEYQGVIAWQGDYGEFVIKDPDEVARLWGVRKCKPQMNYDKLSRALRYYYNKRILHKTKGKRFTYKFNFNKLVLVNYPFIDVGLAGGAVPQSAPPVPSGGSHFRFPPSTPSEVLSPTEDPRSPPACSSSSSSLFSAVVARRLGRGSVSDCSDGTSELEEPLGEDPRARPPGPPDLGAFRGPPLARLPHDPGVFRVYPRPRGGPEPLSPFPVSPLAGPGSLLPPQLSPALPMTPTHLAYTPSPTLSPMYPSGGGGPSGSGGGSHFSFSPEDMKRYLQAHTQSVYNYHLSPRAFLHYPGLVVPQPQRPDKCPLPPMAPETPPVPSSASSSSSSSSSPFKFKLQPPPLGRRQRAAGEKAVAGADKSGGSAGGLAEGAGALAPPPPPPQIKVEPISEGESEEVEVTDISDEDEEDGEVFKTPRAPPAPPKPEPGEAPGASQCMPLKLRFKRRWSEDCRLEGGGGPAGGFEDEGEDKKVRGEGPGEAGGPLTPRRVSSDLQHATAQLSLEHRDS
# Procedure, shortened: as §1
# [12] = target: T7, ETV3L (Homo sapiens, UniProt Q6ZN32 1-361); conditions: protein: recombinant; tags: N-terminal GST; dsDNA, one strand shown
# T7 sequence: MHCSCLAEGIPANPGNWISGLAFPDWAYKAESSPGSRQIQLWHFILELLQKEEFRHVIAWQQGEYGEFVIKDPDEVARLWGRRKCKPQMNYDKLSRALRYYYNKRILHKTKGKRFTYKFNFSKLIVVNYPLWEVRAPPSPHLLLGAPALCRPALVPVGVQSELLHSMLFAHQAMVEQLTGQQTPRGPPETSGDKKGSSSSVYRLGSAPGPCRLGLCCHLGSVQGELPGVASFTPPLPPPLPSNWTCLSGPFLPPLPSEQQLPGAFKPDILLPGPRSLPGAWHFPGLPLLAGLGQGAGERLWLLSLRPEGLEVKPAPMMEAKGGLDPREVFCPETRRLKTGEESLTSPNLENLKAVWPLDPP
# Procedure, shortened: as §1
# [13] = target: T8, ETS2 (Homo sapiens, UniProt P15036 1-469); conditions: protein: recombinant; tags: N-terminal GST; dsDNA, one strand shown
# T8 sequence: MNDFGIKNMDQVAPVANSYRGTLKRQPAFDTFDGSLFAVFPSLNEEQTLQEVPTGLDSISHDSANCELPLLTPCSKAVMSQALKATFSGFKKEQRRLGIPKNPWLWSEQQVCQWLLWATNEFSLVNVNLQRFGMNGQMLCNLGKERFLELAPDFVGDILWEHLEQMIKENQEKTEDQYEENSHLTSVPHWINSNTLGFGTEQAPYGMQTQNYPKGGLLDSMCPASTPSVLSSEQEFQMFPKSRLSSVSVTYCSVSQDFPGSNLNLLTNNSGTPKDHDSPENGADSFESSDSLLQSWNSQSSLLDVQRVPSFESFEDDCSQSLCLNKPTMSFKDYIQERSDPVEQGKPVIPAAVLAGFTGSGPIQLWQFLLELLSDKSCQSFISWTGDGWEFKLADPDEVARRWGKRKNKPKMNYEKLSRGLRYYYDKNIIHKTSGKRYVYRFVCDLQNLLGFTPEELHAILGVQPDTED
# Procedure, shortened: as §1
# [14] = target: T9, SPDEF (Homo sapiens, UniProt O95238 1-335); conditions: protein: recombinant; tags: N-terminal GST; dsDNA, one strand shown
# T9 sequence: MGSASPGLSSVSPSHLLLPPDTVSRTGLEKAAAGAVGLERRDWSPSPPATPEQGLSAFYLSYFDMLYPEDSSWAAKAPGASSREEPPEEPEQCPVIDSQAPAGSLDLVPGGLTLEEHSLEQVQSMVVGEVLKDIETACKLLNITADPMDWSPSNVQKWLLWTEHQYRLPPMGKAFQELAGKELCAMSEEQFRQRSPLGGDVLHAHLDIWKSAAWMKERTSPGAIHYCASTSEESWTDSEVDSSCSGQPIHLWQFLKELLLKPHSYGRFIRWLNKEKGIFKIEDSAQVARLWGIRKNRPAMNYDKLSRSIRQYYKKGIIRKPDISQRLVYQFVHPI
# Procedure, shortened: as §1
# [15] = target: T10, ETV7 (Homo sapiens, UniProt Q9Y603 1-341); conditions: protein: recombinant; tags: N-terminal GST; dsDNA, one strand shown
# T10 sequence: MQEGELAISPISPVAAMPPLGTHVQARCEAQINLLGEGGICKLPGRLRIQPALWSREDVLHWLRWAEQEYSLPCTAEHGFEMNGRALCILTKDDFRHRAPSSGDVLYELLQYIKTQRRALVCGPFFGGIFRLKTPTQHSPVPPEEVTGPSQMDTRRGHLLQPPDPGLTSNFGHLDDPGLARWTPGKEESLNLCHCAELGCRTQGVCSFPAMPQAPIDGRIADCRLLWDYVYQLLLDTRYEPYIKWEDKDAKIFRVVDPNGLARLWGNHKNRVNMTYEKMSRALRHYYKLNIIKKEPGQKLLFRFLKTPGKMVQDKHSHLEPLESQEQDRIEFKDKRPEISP
# Procedure, shortened: as §1
# [16] = target: T11, ELF5 (Homo sapiens, UniProt Q9UKW6-2 1-255); conditions: protein: recombinant; tags: N-terminal GST; dsDNA, one strand shown
# T11 sequence: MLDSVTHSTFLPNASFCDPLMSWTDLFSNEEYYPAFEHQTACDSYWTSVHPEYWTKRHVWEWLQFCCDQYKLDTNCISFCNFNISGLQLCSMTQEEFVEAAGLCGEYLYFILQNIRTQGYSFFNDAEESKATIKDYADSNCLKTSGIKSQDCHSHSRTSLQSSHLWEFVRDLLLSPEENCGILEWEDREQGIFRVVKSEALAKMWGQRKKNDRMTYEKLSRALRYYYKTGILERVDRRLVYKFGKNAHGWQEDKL
# Procedure, shortened: as §1
# [17] = target: T12, ETV3 (Homo sapiens, UniProt P41162-2 1-143); conditions: protein: recombinant; tags: N-terminal GST; dsDNA, one strand shown
# T12 sequence: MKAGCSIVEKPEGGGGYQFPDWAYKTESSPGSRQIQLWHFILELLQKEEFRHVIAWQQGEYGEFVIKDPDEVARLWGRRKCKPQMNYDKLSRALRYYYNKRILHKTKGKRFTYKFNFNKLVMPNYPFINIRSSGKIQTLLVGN
# Procedure, shortened: as §1
# [18] = target: ETV6 (Homo sapiens, UniProt P41212 1-452); conditions: protein: recombinant; tags: N-terminal GST; dsDNA, one strand shown
# Chain of ETV6 (P41212 whole entry): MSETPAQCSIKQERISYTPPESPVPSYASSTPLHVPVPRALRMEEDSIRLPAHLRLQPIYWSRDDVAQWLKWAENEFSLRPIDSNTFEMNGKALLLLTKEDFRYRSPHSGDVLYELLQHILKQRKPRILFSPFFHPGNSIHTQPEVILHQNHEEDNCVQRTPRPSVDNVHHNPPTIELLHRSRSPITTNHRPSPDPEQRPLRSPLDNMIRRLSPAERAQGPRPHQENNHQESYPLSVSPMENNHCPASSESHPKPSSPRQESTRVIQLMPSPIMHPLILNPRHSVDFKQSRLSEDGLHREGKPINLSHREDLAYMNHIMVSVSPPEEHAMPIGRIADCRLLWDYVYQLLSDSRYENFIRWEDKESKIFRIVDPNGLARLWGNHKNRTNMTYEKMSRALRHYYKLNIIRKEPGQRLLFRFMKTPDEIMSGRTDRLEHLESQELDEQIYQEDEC
# Procedure, shortened: as §1
sequence,measurement,setting,value
TTTGTT,binding signal,[1],"1.19 fold enrichment (6-mer frequency, TF over GST control)"
same,binding signal,[2],"1.25 fold enrichment (6-mer frequency, TF over GST control)"
same,binding signal,[3],"1.3 fold enrichment (6-mer frequency, TF over GST control)"
same,binding signal,[4],"1.29 fold enrichment (6-mer frequency, TF over GST control)"
same,binding signal,[5],"1.3 fold enrichment (6-mer frequency, TF over GST control)"
same,binding signal,[6],"1.46 fold enrichment (6-mer frequency, TF over GST control)"
same,binding signal,[7],"1.33 fold enrichment (6-mer frequency, TF over GST control)"
same,binding signal,[8],"1.35 fold enrichment (6-mer frequency, TF over GST control)"
same,binding signal,[9],"1.46 fold enrichment (6-mer frequency, TF over GST control)"
same,binding signal,[10],"1.25 fold enrichment (6-mer frequency, TF over GST control)"
same,binding signal,[11],"1.29 fold enrichment (6-mer frequency, TF over GST control)"
same,binding signal,[12],"1.27 fold enrichment (6-mer frequency, TF over GST control)"
same,binding signal,[13],"1.26 fold enrichment (6-mer frequency, TF over GST control)"
same,binding signal,[14],"1.33 fold enrichment (6-mer frequency, TF over GST control)"
same,binding signal,[15],"1.18 fold enrichment (6-mer frequency, TF over GST control)"
same,binding signal,[16],"1.27 fold enrichment (6-mer frequency, TF over GST control)"
same,binding signal,[17],"1.34 fold enrichment (6-mer frequency, TF over GST control)"
same,binding signal,[18],"1.34 fold enrichment (6-mer frequency, TF over GST control)"
